Screening data (PubChem)
697 NFkB inh = inhibitors of the PMA/ionomycin-induced NF-kB reporter in 697 B cells | hit rate 0.33% among 330,000 | 697 B-cell NF-kB luciferase reporter, 16 h | inhibition, % at 4 µM; in the data active means inhibition above about 35%
SMARCA2 activ = increases SMARCA2 function in MMTV reporter cells; MG213 cells, MMTV-luciferase reporter, dexamethasone, overnight; hit rate 1% among 370,000; activation, % at 9.1 µM; in the data active means activation above about 7.8%;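 further: 0% = vehicle wells and 100% = reference activator wells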
Gli-Sufu block = blocks Gli-Sufu signaling in a luciferase reporter; Sufu-KO-LIGHT fibroblasts, Gli luciferase reporter luminescence; inhibition, % at 5 µM; hit rate 0.74% among 340,000; AID 588413;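 active means inhibition above about 55%, limit read from the data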;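 further: 0% = DMSO-treated cells and 100% = wells with medium but no cells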
Jurkat NFkB inh = lowers PMA/ionomycin-induced NF-kB signal in Jurkat cells; PMA/ionomycin-induced NF-kB luciferase reporter, luminescence; inhibition, % at 4 µM; hit rate 0.53% among 330,000; in the data active means inhibition above about 50%
esBAF inh = SWI/SNF esBAF complex inhibition; reporter increase, % at 12.5 µM; hit rate 2% among 350,000; mouse ES cells, Bmi1-luciferase knock-in reporter, 24 h; 100% = twice the neutral-well signal; in the data active means activation above about 40%; inconclusive means no clear call, values can overlap the other calls;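 further: 0% = median of the plate's neutral control wells and 100% = double that signal; a rise in the Bmi1 reporter signal indicates esBAF inhibition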
Numbers without * were called inactive; ? = inconclusive; . = not tested or not shown. Rows were chosen to be rich in hits. Some 3.3% of all compounds tested hit in one or more screens of this group.

SMILES	697 NFkB inh	SMARCA2 activ	Gli-Sufu block	Jurkat NFkB inh	esBAF inh
c1ccc(COc2ccc(-c3cc4nc(NCCN5CCOCC5)ccn4n3)cc2)cc1	.	0	.	.	49*
CCOC(=O)c1ccc2nc3c(cc2c1)CCS3	-76	2	-29	-75	50*
O=C(c1ccccc1)N1CCC(c2nc(-c3ccc(S(=O)(=O)N4CCOCC4)cc3)no2)CC1	-13	-9	8	22	2
Cc1oc(C(C)(C)C)cc1C(=O)Nc1cccc(C(=O)O)c1	-71	2	-42	-34	28
CO[C@H]1CC[C@@H]2CCOc3ccc(C#N)cc3C(=O)N(C)CCCC(=O)N(C)C[C@H]1O2	.	.	.	.	-1
COc1ccc(OC)c2sc(NC(=O)c3ccc(Br)s3)nc12	23	0	4	4	15
C[C@H](CO)N1C[C@H](C)[C@@H](CN(C)C(=O)Nc2cccc3ccccc23)Oc2ccc(NC(=O)C3CCCCC3)cc2C1=O	.	.	.	.	0
C[C@@H]1CN([C@@H](C)CO)C(=O)Cc2cc(NS(=O)(=O)c3cccs3)ccc2O[C@@H]1CN(C)Cc1ccncc1	.	.	.	.	-2
Cc1ccc(NC2=C/C(=N/S(=O)(=O)c3cccs3)c3ccccc3C2=O)cc1C	.	4	2	.	.
CC(=O)N1CCN(C(=O)c2ccc(-c3ccccc3Cl)o2)CC1	-30	4	-11	-36	47*
Cc1cc(C(=O)COc2cccc([N+](=O)[O-])c2)c(C)n1C1CC1	-106	3	-69	-57	71*
Fc1ccc(CNc2ncnc3c2cnn3-c2ccccc2)cc1	-10	0	-5	-8	49*
COc1cccc(C(=O)N(c2ccc(C)cc2)C2C=CS(=O)(=O)C2)c1 (stereo not given)	-5	7.9*	-8	-19	.
CO[C@H]1CN(C)C(=O)c2cc(NC(C)=O)ccc2OC[C@@H](C)N(Cc2cncnc2)C[C@H]1C	.	.	.	.	-1
Cc1ccc(S(=O)(=O)Nc2cccc(-c3ccc(N4CCCCCC4)nn3)c2)c(C)c1	-63	5	-18	-49	70*
COc1cccc(NC(=O)c2ccc3c(c2)CCN3S(C)(=O)=O)c1	-11	-1	-27	-20	56*
COCC(=O)N1CCCCN2[C@H](CO)[C@@H](c3ccc(C#Cc4ccccc4)cc3)[C@@H]2C1	.	.	.	.	24
CCC(=O)N(C)C[C@H]1Oc2cc(C#CCOC)ccc2S(=O)(=O)N([C@@H](C)CO)C[C@@H]1C	.	.	.	.	0
C[C@H]1CN([C@@H](C)CO)C(=O)c2cccc(NS(=O)(=O)c3cccs3)c2O[C@H]1CN(C)S(=O)(=O)c1cccs1	.	.	.	.	2
O=[N+]([O-])c1ccccc1-c1ccc(C(=S)N2CCCC2)o1	-34	0	3	-33	44*
COc1ccc(-c2oc3ccccc3c2C(=O)OCc2ccc(O)cc2)cc1	-5	7	-44	-7	45*
CN(C)CC(=O)NC[C@H]1N[C@@H](CO)[C@H]1c1ccc(-c2cccc(C#N)c2)cc1	.	.	.	.	-6
C[C@H]1CCCCO[C@H](CN(C)S(=O)(=O)c2ccc(Cl)cc2)[C@@H](C)CN([C@@H](C)CO)C(=O)c2cc(NS(=O)(=O)c3ccc(F)cc3)ccc2O1	.	.	.	.	-7
COc1ccc(/C(N)=N/OC(=O)COc2ccccc2Cl)cc1	-20	1	-36	-42	49*
Cc1cccc(N2CCN(C(=O)c3ccncc3)CC2)c1C	-26	-1	15	41	3
SMILES	697 NFkB inh	SMARCA2 activ	Gli-Sufu block	Jurkat NFkB inh	esBAF inh
Cc1ccc(NC(=O)CSc2nnc3ccccn23)c(Cl)c1	.	7.9*	.	.	66*
CCNC(=O)C[C@@H]1C=C[C@@H](NS(=O)(=O)c2ccc(F)cc2)[C@H](CO)O1	.	.	.	.	2
Cc1cccc(Nc2nc(N)nc(-c3oc4ccccc4c3C)n2)c1	-97	3	-69	-17	57*
C=C(c1ccc2nc(NC(=O)OC)[nH]c2c1)c1cccs1	.	5	13	.	.
CC(C)[C@H](NC(=O)N1CC(=O)Nc2ccccc21)C(=O)Nc1nccs1	-9	-1	-15	11	0
COc1ccc(NC(=O)N(C)C[C@@H]2Oc3ccc(NS(=O)(=O)c4cccs4)cc3CC(=O)N([C@H](C)CO)C[C@@H]2C)cc1	.	.	.	.	1
N=C1C(c2nc3ccccc3s2)=C(O)CN1CCCO	8	1	.	3	5
CCC(C)Nc1nc(Cl)nc(N(C#N)CN2C(=O)c3ccccc3S2(=O)=O)n1 (stereo not given)	-2	6	-7	15	.
O=C(NC1CCCCCC1)C(=S)NCc1ccccc1	-29	1	-38	-38	.
O=C(C[C@@H]1C[C@H]2c3cc(NC(=O)Cc4ccncc4)ccc3O[C@H]2[C@@H](CO)O1)NCC1CC1	.	.	.	.	-3
CN(C)c1ccc(NC(=O)Cn2cc3c(n2)CCCC3)cc1	17	1	-14	1	44*
C[C@@H]1CN([C@@H](C)CO)S(=O)(=O)c2ccc(C3=CCCC3)cc2O[C@@H]1CN(C)Cc1ccccn1	.	.	.	.	2
CO[C@H]1CN(C)C(=O)c2cc(NC(=O)Cc3ccccc3)ccc2OC[C@@H](C)NC[C@H]1C	.	.	.	.	-1
S=C(NCCc1cccc(Cl)c1)NC1CCCCC1	-99	6	-73	-67	66*
C[C@H](CO)N1C[C@H](C)[C@H](CN(C)C(=O)Nc2ccccc2)OCCCC[C@H](C)Oc2ccc(NS(=O)(=O)c3cn(C)cn3)cc2C1=O	.	.	.	.	-1
O=C(NCC1CCCO1)c1sc2ccccc2c1Cl (stereo not given)	-74	4	-68	-78	.
C[C@H](CO)N1C[C@H](C)[C@@H](CN(C)Cc2ccc3c(c2)OCO3)Oc2c(NC(=O)Nc3ccc(C(F)(F)F)cc3)cccc2C1=O	.	.	.	.	3
O=[N+]([O-])c1cccc(-c2nc(-c3cccs3)c(-c3cccs3)[nH]2)c1	22	-3	3	10	-7
CCC(CC)NC(=O)CO/N=C/c1ccc(Cl)cc1Cl	0	7.9*	-16	-4	.
Fc1ccc2cc(-c3ccccc3F)ncc2c1	-87	1	-37	-3	63*
COc1ccccc1C(=O)COC(=O)c1cccs1	-16	5	-11	-7	81*
CCN(CC)C(=O)c1cc2c(=O)n3ccccc3nc2s1	-44	3	-27	-26	42*
Cc1ccc(OC(=O)c2cccc([N+](=O)[O-])c2)c(-n2nc3ccccc3n2)c1	-123	6	-30	-122	84*
Cc1ccc2c(COC(=O)c3ccccc3OC(F)F)cc(=O)oc2c1	-8	4	-29	-16	48*
O=[N+]([O-])c1ccc2cn(-c3ccccc3)nc2c1	-114	7	-93	-105	61*
SMILES	697 NFkB inh	SMARCA2 activ	Gli-Sufu block	Jurkat NFkB inh	esBAF inh
CC(=O)C(Sc1nn(C)c(=S)s1)C(=O)Nc1ccccc1 (stereo not given)	-21	1	-8	-32	77*
C[C@@H]1CN([C@H](C)CO)C(=O)c2cc(NS(=O)(=O)c3ccc(F)cc3)ccc2O[C@@H]1CN(C)CC1CC1	.	.	.	.	-4
Cc1ccsc1/C=N/n1c(-c2ccccc2)n[nH]c1=S	7	0	2	-6	.
COc1ccc(CN(C)C[C@H]2Oc3ccc(NS(=O)(=O)c4ccc(C)cc4)cc3C(=O)N([C@@H](C)CO)C[C@@H]2C)cc1	.	.	.	.	4
O=[N+]([O-])c1ccc(O)c(/C=N/Nc2ncnc3c2cnn3-c2ccccc2)c1	5	-2	58*	21	-36
Oc1[nH]c2ccccc2c1N=Nc1ccccc1F	-141	1	-22	-96	86*
